The OligoGym collection

Biological target: KRBA1
Experiment: pooled miR-30 sensor sort-seq; sequence = guide strand
Conditions: shRNA
Note: reference of the scale not given here.

**Q.** Which sensor-assay potency score (higher = more potent) does the source give for ATTTGATTGAATCTGAGCCAAG here?
**A.** -1.53

**Q.** With TTGGCTGCAACTCTGGGTCTTC as the sequence, how does the sensor-assay potency score (higher = more potent) read?
**A.** -0.346

**Q.** For TCTGAGACCTAGAGTCTCCTGG, which sensor-assay potency score (higher = more potent) is on record?
**A.** -0.0756

**Q.** With TCTTCCATGTCCAAGCTCCAGG as the sequence, how does the sensor-assay potency score (higher = more potent) read?
**A.** -1.05

**Q.** For TTCACTGTGTGATCTGTGGGGT, which sensor-assay potency score (higher = more potent) is on record?
**A.** 0.493

**Q.** For TTCTCCAGCTGAGAAACCGGGC, which sensor-assay potency score (higher = more potent) is on record?
**A.** -0.802

**Q.** With TTGTCGGCAGTTTTGATGGGGA as the sequence, how does the sensor-assay potency score (higher = more potent) read?
**A.** -0.192

**Q.** Which sensor-assay potency score (higher = more potent) does the source give for TAGAGGACAGCAGCTGCTGGGA here?
**A.** -1.32

**Q.** How did the sensor-assay potency score (higher = more potent) turn out when TTTGTCGGCAGTTTTGATGGGG was run?
**A.** 0.519

**Q.** How did the sensor-assay potency score (higher = more potent) turn out when TTGTCTGCTGTCCAGTTCCTGG was run?
**A.** -1.35

**Q.** TCTCCAAACAAGAACTCTGGGA was tested. Which sensor-assay potency score (higher = more potent) did it give?
**A.** -0.424

**Q.** TTCTTCACTGTGTGATCTGTGG was tested. Which sensor-assay potency score (higher = more potent) did it give?
**A.** -0.539

Biological target: KRBA2
Experiment: as above
Conditions: shRNA

**Q.** Which sensor-assay potency score (higher = more potent) does the source give for ATTGAGCTCATGAACAACCTGG here?
**A.** -0.217

**Q.** For TGTGTCTCTGTAGCAATCCTTT, which sensor-assay potency score (higher = more potent) is on record?
**A.** -1.24

**Q.** TTTAGCTTCTTTAACTTCCTTT was tested. Which sensor-assay potency score (higher = more potent) did it give?
**A.** 0.674

**Q.** Which sensor-assay potency score (higher = more potent) does the source give for TATAAGACAATAACTTCTTTGG here?
**A.** -0.185

**Q.** With TAACAAGACACTGACCACCTCA as the sequence, how does the sensor-assay potency score (higher = more potent) read?
**A.** 0.174

**Q.** For TTGCTGTTGTAACTTTTGCTTT, which sensor-assay potency score (higher = more potent) is on record?
**A.** -1.09

**Q.** For TTGCTTTCTACTAACTTTGTTA, which sensor-assay potency score (higher = more potent) is on record?
**A.** 0.0117

**Q.** How did the sensor-assay potency score (higher = more potent) turn out when TAAGACAATAACTTCTTTGGTG was run?
**A.** 0.507

**Q.** How did the sensor-assay potency score (higher = more potent) turn out when TTGAGCTCATGAACAACCTGGT was run?
**A.** 0.411

**Q.** With TGAACTTGAACTCACCATCGGC as the sequence, how does the sensor-assay potency score (higher = more potent) read?
**A.** 0.0582

Biological target: KRCC1
Experiment: as above
Conditions: shRNA

**Q.** How did the sensor-assay potency score (higher = more potent) turn out when TTATCTGAGGAGAAGTGCTTGT was run?
**A.** 0.253

**Q.** How did the sensor-assay potency score (higher = more potent) turn out when TTCTCTTATGCTTAGACCGCTC was run?
**A.** -0.386

**Q.** For TTTCTTAGAGACTACATCTCGG, which sensor-assay potency score (higher = more potent) is on record?
**A.** -0.234

**Q.** For TTCTTAGAGACTACATCTCGGC, which sensor-assay potency score (higher = more potent) is on record?
**A.** -0.216

**Q.** Which sensor-assay potency score (higher = more potent) does the source give for TTAACCTCTCCTTTGTACCCAC here?
**A.** -0.366

**Q.** For TTGTTGATTAAAGTTCAGGGGT, which sensor-assay potency score (higher = more potent) is on record?
**A.** -0.113

**Q.** How did the sensor-assay potency score (higher = more potent) turn out when TTAGAGACTACATCTCGGCTTT was run?
**A.** 0.863

**Q.** With TTCTTGTTGATTAAAGTTCAGG as the sequence, how does the sensor-assay potency score (higher = more potent) read?
**A.** -0.822

**Q.** Which sensor-assay potency score (higher = more potent) does the source give for TTTCTGTACTGACATGTACGGT here?
**A.** -0.751

**Q.** Which sensor-assay potency score (higher = more potent) does the source give for TTCTGTACTGACATGTACGGTT here?
**A.** -0.0449

**Q.** Which sensor-assay potency score (higher = more potent) does the source give for TTTTTCTGAGAAACAGTCCCTC here?
**A.** -0.167

**Q.** With TTGATGAGTACTGGTACTGTTA as the sequence, how does the sensor-assay potency score (higher = more potent) read?
**A.** -0.491

Biological target: KRI1
Experiment: as above
Conditions: shRNA

**Q.** For TTCTTTAGGGAGCACCACCGGT, which sensor-assay potency score (higher = more potent) is on record?
**A.** -1.34

**Q.** With TTTGTTGAGGATGTAATCCCGC as the sequence, how does the sensor-assay potency score (higher = more potent) read?
**A.** -0.152

**Q.** With ATGTCCTCGTAGTCCAGCCGGT as the sequence, how does the sensor-assay potency score (higher = more potent) read?
**A.** -1.51

**Q.** How did the sensor-assay potency score (higher = more potent) turn out when TTCTGCAGCAAACTGGAGCCGC was run?
**A.** -0.837
